Experimental findings from ChEMBL document CHEMBL4513216, “Probing the Open Global Health Chemical Diversity Library for Multistage-Active Starting Points for Next-Generation Antimalarials” (ACS Infect Dis, 2020) are described below.

SMILES strings stand for the structures. About 8,600 (12%) of roughly 69,000 compounds showed an effect of 50% or more. For the sample, strong results were picked, then their nearest neighbours and some compounds at random.

The experiment concerns Plasmodium berghei. As to the kind of experiment: Screen against P. berghei liver stage (PbLuc), transformed with Luciferase, at 10uM. The experiment is classed as functional, HepG2. The conditions noted are these: tested at 10 uM.
Turning to `COCCn1c(=O)n(Cc2ccccc2C)c2cc(C(=O)O)ccc21`, the INHIBITION was 29%. With `COc1ccc(-n2ncc(C(C)NC3Cc4ccccc4C3)c2C)cc1` (configuration not stated), the INHIBITION came to 63.8%. The result for `NC(=O)N1CCCCCC1C1CCN(c2nccc(C(F)(F)F)n2)CC1` (configuration not stated) reads 61.8%; that for `CS(=O)(=O)NCCC(=O)N1CCN(S(=O)(=O)c2ccc(Br)cc2)CC1`, 11.8%.

In the case of `Cc1ccc(Oc2ncccc2C(=O)N(C)CC2OCCO2)c(C)c1`, the INHIBITION was -17.2%.

With `Cc1ccnc(NCCNC(=O)C2CC3(CCNCC3)CN2C)c1` (configuration not stated), the INHIBITION was determined as -17.9%.

Turning to `CN(Cc1cccnc1)Cc1cn2c(n1)CN(C1CCOC1)CC2` (configuration not stated), the INHIBITION is 28.3%. The same measure for `COC(=O)c1cccc(CNC(=O)CCC(F)(F)F)c1`: 4.68%. The result for `Cc1cc(NC(=O)CO)nn1-c1ccc(Cl)cc1Cl` reads 19.8%; that for `CN(C)C(=O)NC1COC2(CCN(C(=O)Nc3ccccc3)CC2)C1` (configuration not stated), 42.1%; that for `O=C1CC(c2ccncc2)c2c(sc3c2CCCC3)N1` (configuration not stated), 20.4%. The result for `Cc1c(C(=O)NCc2ccnc(OCC(F)(F)F)c2)cnn1C` reads -6.11%. In the case of `Cn1nccc1CCC(=O)N1CCCC(Cc2cccnc2)C1` (configuration not stated), the INHIBITION turned out to be 56%. Take `COc1ccc(CN2C[C@@H](OCc3ccccn3)[C@H]3COC[C@H]32)cc1`: the INHIBITION turned out to be 34.7%. Take `Cc1ccc(CN(CC(=O)NCC2CCOC2)c2ccc(F)cc2)o1` (configuration not stated): the INHIBITION is 7.39%.

In the case of `Cc1nc(C2CCCN2CCCS(N)(=O)=O)no1` (configuration not stated), the INHIBITION was found to be 22.5%.

With `COCCN1C[C@@H]2OCCN(c3ccnc(N(C)C)n3)[C@@H]2C1`, the INHIBITION is listed as -16.9%. Turning to `COCC(=O)NCCCn1nc2ccccn2c1=O`, the INHIBITION amounted to 19.7%.

As for `CC(=O)NCCC(=O)Nc1sccc1C(=O)C(C)(C)C`, the INHIBITION turned out to be 48.9%. For the compound `COCCNC(=O)c1ccc(C)c(-n2cccc2)c1`, the INHIBITION is -15%.

With `CC(=O)N1CCC1c1cc(N2CCNC(=O)C2)nc(C)n1` (configuration not stated), the INHIBITION amounted to 12.84%. In the case of `CCc1nc(CSc2nnc(N)n2C2CC2)no1`, the INHIBITION is recorded as 42.1%.

Take `COCCN1CCC12CCN(C(=O)c1ccc3[nH]ccc3c1)C2` (configuration not stated): the INHIBITION was found to be 27.6%.

As to `COc1ccc(CN2CC[C@H](c3nc4cccc(C(N)=O)c4[nH]3)C2)cc1`, the INHIBITION was determined as 22.3%.

On to `CCc1nc(N)nc(N(C)Cc2nncn2CCOC)c1C`, for which the INHIBITION came out at 73.5%. The result for `Cc1cnc2c(c1NCc1cccs1)c(=O)n(C)c(=O)n2C` reads 54.1%.

With `O=S(=O)(NCC1COc2ccccc2C1)N1CCCCC1` (configuration not stated), the INHIBITION turned out to be -7.71%.

`Cn1cnnc1C1CCCN(C(=O)NCc2ccccc2)C1` (configuration not stated): the INHIBITION is reported as -33.7%. For `CCSCc1ccnc(NC(=O)C2CCCO2)c1` (configuration not stated), the INHIBITION came out at -4.26%. Consider `CN(Cc1ccco1)Cc1ccccc1CNC(=O)c1cnc[nH]1`, for which the INHIBITION was 69.3%. Regarding `CN(C)C(=O)COc1ccccc1CN1CCOC2(CCCC2)C1`, the INHIBITION is reported as 7.58%. The result for `CC(C)c1cc(C(=O)N2CCN(CC3CC3)[C@@H]3CS(=O)(=O)C[C@@H]32)on1` reads 42.1%; that for `CC1CN(C(=O)c2ccc(=O)n(C)c2)c2ccccc2NC1=O` (configuration not stated), -12.2%. In the case of `Cc1nccn1CCCC(=O)N1CCC(N(C)c2cccnn2)CC1`, the INHIBITION amounted to 12.7%. With `Cc1noc(C)c1CN1C[C@@H]2CC(F)(F)C[C@@H]2C1`, the INHIBITION worked out at 87.2%. The same measure for `COc1cccc(COCC(=O)N2CCCC(n3cncn3)C2)c1` (configuration not stated): -24.2%; for `Cc1nn(-c2ccc(C(=O)O)cc2)c2c1C(C(F)(F)F)SCC(=O)N2` (configuration not stated): -14.3%; for `COCCCN(Cc1cc(O)nc2ccccc12)C(=O)NC(C)C`: 33%.

`Cc1nc(N2CCCC2)nc2c1CN(C(=O)N1CCOCC1)CC2`: the INHIBITION stood at 34.9%.

For `CCc1ccccc1OCCN1C[C@@H](NS(C)(=O)=O)[C@H](C(C)C)C1`, the INHIBITION stood at 57.3%. The same measure for `c1ccc(CCN2CCc3c(ncn3C3CC3)C2)nc1`: -24.7%. As for `COCc1cncc2c1CCN(C(=O)c1cccc(C#N)c1)C2`, the INHIBITION is on record as 14.9%.

On to `COc1ccccc1C(C)(C)NC(=O)NCCC(=O)NC1CCCC1`, for which the INHIBITION is 19.7%. The same measure for `Fc1ccc(N2CCOC3(COCCN(c4ncccn4)C3)C2)cc1` (configuration not stated): 61.1%; for `CC(C)(C)c1nnnn1CC(=O)N(CCC#N)c1ccccc1`: 65.6%; for `O=C(COc1cccc(F)c1)N1C[C@H](CO)C[C@H](CN2CCCC2)C1`: 10.42%. The same measure for `CC(C(=O)N1CCCN(c2ncccc2C#N)CC1)n1cncn1` (configuration not stated): 11.4%.

For `CC1CCCCN1C(=O)Cn1cnc(C#N)n1` (configuration not stated), the INHIBITION turned out to be 69.3%. Turning to `c1csc(CN2CCC3(CC2)CCN(CC2CC2)CC3)n1`, the INHIBITION is given as 23.3%. The same measure for `Cn1ccnc1SCC(=O)NCc1ccc2c(c1)CCC(=O)N2`: 34.2%; for `CCN1CC2(CC1=O)CN(C(C)=O)CCN(S(C)(=O)=O)C2` (configuration not stated): 26%; for `CNC(=O)[C@@]12CCC3(CCN(C(=O)C(C)C)CC3)[C@@H]1CN(S(C)(=O)=O)C2`: 26.3%.
